Here are results for 42 compounds from paper PMC4336329 (PLoS ONE, 2015).

The campaign covered roughly 310,000 compounds. About 14,000 (4.5%) showed an effect of 50% or more. Effects have a minus sign here. What follows is part of a selection rich in strong results, with near analogues and random picks from the rest.
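Note: peak tail current of the secondary pulse compared with the same well before compound.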

This experiment deals with human ether-à-go-go-related gene (hERG) potassium channel (human, UniProt Q12809). Nature of the experiment: primary screen, population patch clamp on CHO cells stably expressing hERG; higher = less effect of the substance.
human ether-à-go-go-related gene (hERG) potassium channel, sequence (Q12809 whole entry, looked up): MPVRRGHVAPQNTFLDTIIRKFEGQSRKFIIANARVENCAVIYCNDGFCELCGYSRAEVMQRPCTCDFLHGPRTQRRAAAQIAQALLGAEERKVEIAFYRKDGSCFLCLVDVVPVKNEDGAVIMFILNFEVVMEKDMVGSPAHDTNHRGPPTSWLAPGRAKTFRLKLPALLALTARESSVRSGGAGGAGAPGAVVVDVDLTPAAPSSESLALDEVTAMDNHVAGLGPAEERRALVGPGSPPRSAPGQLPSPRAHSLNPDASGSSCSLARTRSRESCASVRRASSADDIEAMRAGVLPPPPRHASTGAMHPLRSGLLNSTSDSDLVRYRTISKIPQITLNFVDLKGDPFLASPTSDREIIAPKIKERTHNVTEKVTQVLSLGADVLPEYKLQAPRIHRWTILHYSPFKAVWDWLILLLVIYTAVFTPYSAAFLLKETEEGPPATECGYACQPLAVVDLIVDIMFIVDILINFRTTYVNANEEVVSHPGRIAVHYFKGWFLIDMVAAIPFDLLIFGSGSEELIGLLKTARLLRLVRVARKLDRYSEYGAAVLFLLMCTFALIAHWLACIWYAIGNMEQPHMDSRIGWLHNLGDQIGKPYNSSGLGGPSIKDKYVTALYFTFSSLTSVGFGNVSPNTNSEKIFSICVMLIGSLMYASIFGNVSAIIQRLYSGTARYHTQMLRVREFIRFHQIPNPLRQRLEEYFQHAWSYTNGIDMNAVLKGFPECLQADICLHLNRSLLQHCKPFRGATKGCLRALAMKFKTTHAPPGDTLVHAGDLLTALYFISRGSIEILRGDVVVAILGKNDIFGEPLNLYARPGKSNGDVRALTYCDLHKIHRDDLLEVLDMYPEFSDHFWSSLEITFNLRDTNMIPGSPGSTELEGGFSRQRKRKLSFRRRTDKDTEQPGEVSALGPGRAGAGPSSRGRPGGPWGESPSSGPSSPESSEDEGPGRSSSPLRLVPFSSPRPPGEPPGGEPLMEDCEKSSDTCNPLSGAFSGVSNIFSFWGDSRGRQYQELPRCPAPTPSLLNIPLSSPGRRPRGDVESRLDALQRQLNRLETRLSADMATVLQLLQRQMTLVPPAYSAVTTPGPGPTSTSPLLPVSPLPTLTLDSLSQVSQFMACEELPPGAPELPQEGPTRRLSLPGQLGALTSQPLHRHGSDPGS
For the compound `CCN(CC)CCNCC(=O)Nc1ccc(Oc2ccccc2)cc1`, the “hERG current change (%, negative = inhibition) at 10uM” value was -70.5%.

Turning to `Cc1cc(C)c(OCCCCCNCCO)c(C)c1`, the “hERG current change (%, negative = inhibition) at 10uM” value is reported as -5.77%. For `COc1cc2cccc(OC)c(=O)c2c(O)c1OC` the value was -1.84%; for `Cc1cc(C)c(Nc2cc(S(=O)(=O)[O-])c(N)c3c2C(=O)c2ccccc2C3=O)c(C)c1.[Na+]`, 12%; for `CCOCCCNC(=O)c1cc2c(=O)n3ccccc3nc2s1`, -7.05%. Then `CC1CN(c2ccc([N+](=O)[O-])cc2F)CCN1C(=O)c1ccco1` (stereo not drawn), with -62%; and `N#Cc1nc(Cc2cccc3ccccc23)oc1NCCN1CCCCC1`, with -60.3%.

With `COc1ccc(C(=O)Nc2cccc(C(=O)NCc3ccccc3)c2)cc1`, the “hERG current change (%, negative = inhibition) at 10uM” value is 4.28%. For `CCc1ccc(NC(=O)CNC(=O)[C@@H]2Cc3ccccc3CN2)cc1` the value was -19.9%; for `Cc1cc2ncn(/N=C/c3ccc([N+](=O)[O-])o3)c2cc1C`, -0.858%; for `Cn1c(=O)c2c(ncn2CC(=O)OCC(=O)Nc2ccccc2Cl)n(C)c1=O`, 4.46%. Take `Cc1ccc(C2(C(F)(F)F)N=C3Sc4cc(C)cc(C)c4N3C(=O)N2)cc1` (stereo not drawn): the “hERG current change (%, negative = inhibition) at 10uM” value was -4.05%. Then `CSc1ccc(CNC(=O)c2ccc(NC(=O)C3=CSCCO3)cc2)cc1`, with 28.4%. Then `COc1ccccc1-c1cc(C(=O)NCCc2ccccc2)no1`, with 5.18%. For `O=[N+]([O-])c1cccc(/C=N/NC2CCS(=O)(=O)C2)c1` (stereo not drawn) the value was 11.9%; for `CCOc1cccc(=O)c2c(C)n(Cc3ccccc3)c(C)c12`, 11.8%. For `COc1ccc(CNC(=O)c2cc(=O)c3cc(C)cc(C)c3o2)cc1`, the “hERG current change (%, negative = inhibition) at 10uM” value is 2.04%. For `O=C(Nc1cccc2c1CCCC2)C1CCCN(S(=O)(=O)c2cccc3nonc23)C1` (stereo not drawn) the value was -1.23%; for `N#Cc1nc(COc2ccc(Cl)cc2)oc1N1CCN(Cc2ccccc2)CC1`, -1.08%; for `Cc1ccc(NC2=NC(=S)N(CC#N)C23CCCCC3)cc1`, -6.19%.

As to `Cc1ccc(NC(=O)[C@@H](C)NC(=O)[C@@H]2Cc3ccccc3CN2)cc1`, the “hERG current change (%, negative = inhibition) at 10uM” value is listed as -14.9%. Take `COc1ccc(OCC(O)CNC(=O)/C=C/c2cccc([N+](=O)[O-])c2)cc1` (stereo not drawn): the “hERG current change (%, negative = inhibition) at 10uM” value is 17.6%. Then `Cl.OC(COCc1ccc2c(c1)OCO2)CN1CCCCC1` (stereo not drawn), with -2.96%; and `CC(OC(=O)c1ccc(NS(=O)(=O)c2ccc3[nH]c(=O)[nH]c3c2)cc1)C(N)=O` (stereo not drawn), with 18.1%; and `COC(=O)C1=NN(c2cccc(C)c2)C2C(=O)N(c3ccccc3OC)C(=O)C12` (stereo not drawn), with -4.79%.

Turning to `CC(=O)Nc1ccccc1NC(=O)C/C(C)=N/NC(=O)c1ccccn1`, the “hERG current change (%, negative = inhibition) at 10uM” value was found to be 16.1%. For `Cn1cnc2c1c(=O)n(Cc1ccc(F)cc1Cl)c(=O)n2C` the value was 5.82%. For `O=C(NCCCc1ccccc1)C1CCN(c2nnc(-n3cccc3)s2)CC1` the value was -27%. For `COC(=O)C1=C(c2cc3ccccc3s2)C[C@@H]2CC[C@H]1N2C(=O)NCCNC(C)=O` the value was 2.06%; for `COCCn1nnnc1C(c1cccs1)N1CCN(c2nc3ccccc3s2)CC1` (stereo not drawn), -25.3%. Take `CCCc1c(-c2ccc(O)cc2)nn(-c2ccc(O)cc2)c1-c1ccc(O)cc1`: the “hERG current change (%, negative = inhibition) at 10uM” value is listed as 12.6%. For `O=C(Nc1cnn(Cc2ccccc2)c1)c1cc2nc(-c3ccco3)cc(C(F)(F)F)n2n1` the value was 7.2%; for `CCNC(=S)N1CCN(c2nc(CC)nc3sc4c(c23)CCCC4)CC1`, -15.4%. Then `COc1ccc(-c2cc(=O)oc3cc(OC(C)C(=O)Nc4ccc(CN5CCOCC5)cc4)ccc23)cc1` (stereo not drawn), with -0.104%. Then `CCCCCn1c(CCCNC(=O)CC)nc2ccccc21`, with -65.9%; and `COc1ccccc1CN(Cc1cccnc1)S(=O)(=O)c1ccc(-n2cnnn2)c(OC)c1`, with -63%; and `O=C(c1ccc2c(c1)OCO2)C1CCCN(Cc2cn[nH]c2-c2cccc(F)c2)C1` (stereo not drawn), with -78.1%.

`CNC(=S)NNC(=O)c1cccn(Cc2ccccc2)c1=O`: the “hERG current change (%, negative = inhibition) at 10uM” value is recorded as 19%. Then `Cc1ccc(NC(=S)NCCN(C2CCCCC2)C2CCCC2)cc1`, with -72%; and `C/C(=N\NC(=O)CSc1nc2ccccc2s1)c1ccco1`, with 0.0885%. As for `CCC12CN(C(=O)c3ccc(OC)cc3)CC(CC)(CN(C(=O)c3ccc(OC)cc3)C1)C2=O`, the “hERG current change (%, negative = inhibition) at 10uM” value was determined as 3.45%. Then `CSCCC(NS(=O)(=O)c1ccc(C)cc1)C(=O)N1CCN(C(C)=O)CC1` (stereo not drawn), with 3.56%.
